Shown are actives, neighbours in structure and some others; about 1.4% of the full set was active somewhere.
GRP78 ERSR act: qHTS for Inducers of the Endoplasmic Reticulum Stress Response (ERSR) in Human Glioma: qHTS | U87-MG GRP78 promoter luciferase reporter, 16 h | 420,000 tested, 0.02% active | Potency, µM, actives largely listed as activators; note: series mostly up to about 76 µM; nearly all actives have a fitted effect of over 35% in size
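ERSR induction read as luciferase luminescence (Bright-Glo, 10 min at room temperature) in stably transfected human U87-MG glioma cells exposed to compounds for 16 h, using GRP78 as sensor.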
PTHR1 agonist: qHTS for PTHR1 Agonists: Primary Screen | HEK293 GP2 PTHR1 cells, GloSensor cAMP luminescence, 1 h | Potency, µM (doses to about 115 µM), actives largely listed as activators | 410,000 tested, 0.075% active | AID 743266, 2014; note: nearly all actives have a fitted effect of over 55% in size
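HEK-293-derived GP2 cells expressing PTHR1 and a GloSensor cAMP reporter, 3,000/well, plated overnight, given luciferin plus IBMX (each 0.5 mM as added) for 1 h at 37 °C, then compound for 1 h at 37 °C. Luminescence was read after 15 min at room temperature.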
RXFP1 antag: qHTS Assay for Antagonists of the Relaxin Receptor RXFP1; HEK293-RXFP1, relaxin-stimulated cAMP HTRF, 30 min; hits give low values; activity change, negative = inhibition, % at 57.5 µM; 350,000 tested, 0.59% active; AID 1259400, 2018;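 active = activity change of -60% or lower, but not beyond a set lower limit; inconclusive = change between -60% and -40%, or beyond the set limit; inactive = change above -40%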
hERG WT inh: qHTS for Inhibitors of KCHN2 3.1: Wildtype qHTS | 340,000 tested, 0.37% active | AID 720551, 2013 | U2OS, BacMam KCNH2, thallium flux FluxOr; hits give low values | activity change, % at 1.84 µM;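 active = maximum activity change below -70%; inconclusive = maximum activity change between -70% and -50%; inactive = maximum activity change above -50%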
Target sequence (Q12809 whole entry, looked up): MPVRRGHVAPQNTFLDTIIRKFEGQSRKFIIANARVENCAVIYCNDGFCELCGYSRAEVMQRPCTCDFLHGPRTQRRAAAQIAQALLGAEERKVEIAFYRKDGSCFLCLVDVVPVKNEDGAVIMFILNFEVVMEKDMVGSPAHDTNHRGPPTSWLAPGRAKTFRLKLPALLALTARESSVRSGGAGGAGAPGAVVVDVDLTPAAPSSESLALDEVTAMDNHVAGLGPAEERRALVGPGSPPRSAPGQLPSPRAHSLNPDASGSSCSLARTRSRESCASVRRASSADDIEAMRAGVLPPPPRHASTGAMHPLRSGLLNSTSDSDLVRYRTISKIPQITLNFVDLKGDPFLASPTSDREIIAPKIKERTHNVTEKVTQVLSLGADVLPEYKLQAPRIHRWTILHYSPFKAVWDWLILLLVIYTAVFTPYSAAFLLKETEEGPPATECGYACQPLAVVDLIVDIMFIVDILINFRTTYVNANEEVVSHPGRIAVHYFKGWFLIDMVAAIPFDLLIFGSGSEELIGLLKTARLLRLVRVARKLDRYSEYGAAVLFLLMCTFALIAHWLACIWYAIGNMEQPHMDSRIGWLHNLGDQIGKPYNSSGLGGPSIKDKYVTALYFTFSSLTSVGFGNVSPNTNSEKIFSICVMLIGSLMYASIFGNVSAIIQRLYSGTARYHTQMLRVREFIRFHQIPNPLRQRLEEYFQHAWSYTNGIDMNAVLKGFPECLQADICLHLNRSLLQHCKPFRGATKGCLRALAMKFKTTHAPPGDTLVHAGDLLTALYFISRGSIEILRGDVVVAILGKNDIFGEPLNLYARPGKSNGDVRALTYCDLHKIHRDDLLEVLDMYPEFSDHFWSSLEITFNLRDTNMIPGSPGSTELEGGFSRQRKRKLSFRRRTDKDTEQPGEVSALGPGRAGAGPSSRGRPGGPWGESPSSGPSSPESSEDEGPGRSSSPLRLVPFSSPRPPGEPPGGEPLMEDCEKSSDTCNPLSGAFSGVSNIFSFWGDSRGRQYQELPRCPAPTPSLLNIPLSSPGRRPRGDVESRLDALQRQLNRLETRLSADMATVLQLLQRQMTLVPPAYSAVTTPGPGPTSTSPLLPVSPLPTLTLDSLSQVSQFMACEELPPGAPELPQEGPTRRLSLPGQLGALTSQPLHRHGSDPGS
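U2OS cells transduced with wild-type KCNH2 virus are loaded with FluxOr dye for 45 min, and thallium flux is measured in kinetic reads before and after stimulation buffer. Rate constants are normalized to DMSO controls.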
KCNH2 3.1 inh: qHTS for Inhibitors of KCHN2 3.1: Mutant qHTS; Potassium voltage-gated channel subfamily H member 2, brain isoform KCNH2 3.1 (human); U2OS KCNH2 3.1, thallium flux FluxOr; hits give low values; activity change, % (tested at about 1.8 µM); 340,000 tested, 0.95% active;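 active = maximum activity change below -70%; inconclusive = maximum activity change from -70% to -50%; inactive = maximum activity change above -50%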;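 note: thallium influx rate constant from kinetic fluorescence after stimulation buffer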
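We transduce U2OS cells with the mutant 3.1 virus, culture them overnight, load FluxOr with Red40 quencher for 45 min, then add stimulation buffer and read kinetically for 2 min to derive a normalized rate constant.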
RXFP1 agonist: qHTS Assay for Agonists of the Relaxin Receptor RXFP1. Relaxin receptor 1 (Homo sapiens), Q9HBX9. Potency, µM (doses to about 57.5 µM), most hits filed as activators. AID 2676, 2010. 370,000 tested, 0.3% active. HEK293T-RXFP1 cAMP TR-FRET, 30 min; response scale: percent of porcine relaxin response, buffer zero; note: nearly all actives have a fitted effect of over 60% in size
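HEK293 cells stably expressing RXFP1, treated 30 min at 37C with compounds plus PDE4 inhibitor Ro 20174; cAMP measured by HTRF TR-FRET. Normalized to buffer and 29 nM porcine relaxin; EC50 by Hill fit.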
Hits are given with their value; – = inactive; ? = inconclusive; · = no result given. Unless noted, calls come from the whole dose curve; as a rule, active = well fitted curve in the direction sought with a large enough effect; inconclusive = small, poorly fitted or top-dose-only effect, or another doubt; inactive = no such curve, though single readings can be large; an effect the other way counts as inactive or inconclusive.

SMILES	GRP78 ERSR act	PTHR1 agonist	RXFP1 antag	hERG WT inh	KCNH2 3.1 inh	RXFP1 agonist
O=[N+]([O-])c1cc(/C=N/O)ccc1Sc1ccccc1	–	–	-60.1	–	–	–
COc1cccc(/C=N/NC(=O)c2nnn(-c3nonc3N)c2CN(C)C2CCCCC2)c1	–	–	–	–	–	·
COc1ccc(CCN(C)c2ncnc3sccc23)cc1OC	–	–	–	-84	–	–
NS(=O)(=O)c1ccc(CCNCc2cc(Cl)ccc2OCc2ccccc2)cc1	–	–	–	–	–	–
FC(F)(F)COc1cc(-c2nnc(SCc3ccccc3)n2Cc2ccco2)cc(OCC(F)(F)F)n1	–	–	–	–	–	–
Cc1cc(C)cc(OCC(=O)N(Cc2ccco2)Cc2ccccc2Cl)c1	·	–	–	·	·	–
COc1cc(Cl)c(CN2CCC(CO)(CCOc3ccccc3)CC2)cc1OC	–	–	–	-74	-94	–
CCOC(=O)c1c(C)[nH]c(C)c1S(=O)(=O)NCC(=O)N(C)c1ccc(C)c(C)c1	–	–	–	·	·	–
CCOC(=O)COc1ccc(C(=O)CC)cc1OC	–	–	–	–	–	–
COc1cccc(OC)c1C(=O)Nc1ccc([N+](=O)[O-])cn1	–	–	–	–	–	–
CCN(CC)CCNS(=O)(=O)c1ccc(C(=O)NN)cc1	–	–	–	–	–	–
CCC(=O)Nc1ccc(N2CCOCC2)c(S(=O)(=O)Nc2ccc(OC)cc2)c1	–	–	–	–	–	–
COc1ccc(CCc2nnc(CCC(=O)N(C)Cc3ccncc3C)o2)cc1	–	–	–	–	-72	–
Cc1cccc(OCC(=O)Nc2ccc3c(c2)nc(CCN2CCCCC2)n3C)c1	–	–	–	–	-77	–
Cc1ccc2c(c1)c(C)c(C)n2CC(O)CN1CCCCC1C (stereo unspecified)	–	–	·	–	–	–
CCOCCCn1c(=NC(C)=O)c(C(=O)OCC)cc2c(=O)n3ccccc3nc21	–	–	–	–	–	–
O=C(Nc1cccc2c1CCCC2)c1cc([N+](=O)[O-])ccc1Cl	–	–	–	–	–	–
CC1CCCCN1C(=O)COC(=O)C1CCN(S(=O)(=O)c2ccc(Cl)c(C(F)(F)F)c2)CC1 (stereo unspecified)	–	–	-65	–	–	–
O=P(c1ccccc1)(c1ccccc1)N(c1ccccc1)c1ccccc1	–	–	–	–	-70	–
CCOC(=O)c1ccccc1NC(=O)COC(=O)C1CCCC1	–	–	–	-103.7	–	–
Cc1ccccc1CS(=O)(=O)Cc1ccc(C(=O)NCCc2ccccc2)o1	–	–	–	–	-71	–
O=S(=O)(c1ccc(F)cc1)N1CCN(CC(O)COCc2cccs2)CC1 (stereo unspecified)	–	–	–	–	-78	–
Cc1ccc(C(=O)c2c3ccc(C(F)(F)F)cc3[n+]([O-])n2CCCN)cc1	–	–	·	–	-84.7	–
CN(C)C(CNC(C(=O)Nc1ccc([N+](=O)[O-])cc1Br)c1ccccc1)c1ccccc1 (stereo unspecified)	–	–	–	–	-85	–
O=C(O)CCCC(=O)N1CCN(c2nc(-c3ccccc3)c3ccccc3n2)CC1	–	–	·	–	–	–
Cc1ccccc1NC(=O)C1CCCN(c2ncnc3onc(-c4ccc(F)cc4)c23)C1 (stereo unspecified)	–	–	–	–	–	–
